PubChem BioAssay AID504467 (National Center for Advancing Translational Sciences (NCATS), 2011)
Out of some 330,000 compounds screened, about 7,700 (2.3%) were called active. Where a call stands in place of a potency, no number is given. Inconclusive results (about 26%) are left out. The call rests on the fitted dose curve; in most records, active means well fitted inhibition curve with a large enough effect; inconclusive means small, poorly fitted or top-dose-only effect, or effect the other way; inactive means flat fitted curve, though single readings scatter. The sample as a whole holds a higher share of actives than the screen did.

Assay: qHTS screen for small molecules that inhibit ELG1-dependent DNA repair in human embryonic kidney (HEK293T) cells expressing luciferase-tagged ELG1; further: nearly all actives have a fitted effect of over 55% in size
Details: HEK293T ELG1-luciferase reporter, luminescence, 16 h, DNA damage induced by 5-fluorouridine; series mostly up to 46.1 µM
Summary of the method: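 In this reporter screen, reduction of luminescence relative to DMSO vehicle indicated activity. Compounds and 5-fluorouridine were added together to 2,000 cells per well, incubated for 16 hr at 37 °C, then developed with ONE-Glo.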
Potency means the concentration at half of the fitted maximal effect.

| SMILES | Potency |
| --- | --- |
| Cc1cccn2c(=O)c(/C=C(\C#N)C(N)=O)c(N3CCCCCC3)nc12 | inactive |
| COc1ccc2c(c1OC)C(=O)OC2c1c(O)nc(SC)n(-c2ccccc2)c1=O (stereo unspecified) | inactive |
| CC(C)(C)OC(=O)C[C@@H]1C/C=C\C[C@@H](CC(=O)N[C@@H](CO)Cc2ccccc2)C(=O)N2CCC[C@H]2COC1=O | inactive |
| Cc1ccccc1-c1n[nH]c(=S)n1C | inactive |
| O=C(CCl)NNc1nc(-c2ccccc2)c2cc(Cl)ccc2n1 | inactive |
| O=C(Cc1cc(=O)[nH][nH]1)N/N=C/c1ccccc1[N+](=O)[O-] | inactive |
| O=C(Cn1ncc2c3ccccc3n(Cc3ccccc3)c2c1=O)NCCCN1CCOCC1 | inactive |
| COc1ccc(S(=O)(=O)N2CCN(C)CC2)c(C)c1 | inactive |
| Cc1ccc(C)c(S(=O)(=O)N2CCN(CC(=O)Nc3ccc([N+](=O)[O-])cc3)CC2)c1 | 14.6 µM (active) |
| Cc1c2cnn(CC(=O)NCc3ccccn3)c(=O)c2c(C)n1Cc1ccc(Cl)cc1 | inactive |
| O=C(c1cc2cc(F)ccc2[nH]1)N1CCN(c2ccc(F)cc2)CC1 | inactive |
| O=C(CN1CCN(c2ccccn2)CC1)Nc1ccc(Br)cc1 | inactive |
| CCc1nc2ccccc2c(C(=O)NCc2ccc(OC)cc2)c1C | inactive |
| COCCCNC(=O)CNC(=O)c1nn(-c2ccc(OC)cc2)c(=O)c2ccccc12 | inactive |
| CCN(C(=O)COC(=O)CCC(=O)c1cccs1)C1CCCCC1 | inactive |
| COC(=O)c1c(NC(=O)C2CC(C)=C(C)CC2C(=O)O)sc2c1CCCCC2 (stereo unspecified) | inactive |
| C=CCC[C@@H](Cc1ccc(F)cc1)C(=O)OC[C@@H](C)NC(=O)[C@H](CC=C)CC(=O)N(CCO)Cc1ccccc1 | inactive |
| CCOc1ccc(C(C(=O)NC2CCCC2)N(C(=O)c2snc(C(N)=O)c2N)C2CCCC2)cc1 (stereo unspecified) | inactive |
| O=C(c1ccc(Cl)c([N+](=O)[O-])c1)N1CCN(c2ccccc2)CC1 | inactive |
| CCN(C[C@H]1N[C@@](CC)(C(=O)OC)[C@H]2C(=O)N(Cc3ccccc3)C(=O)[C@@H]12)S(=O)(=O)c1ccccc1 | inactive |
| Cc1ccc(C(=O)OCC(=O)N2CCCCCC2)cc1S(=O)(=O)N1CCOCC1 | inactive |

| SMILES | Potency |
| --- | --- |
| CC(=O)NCCc1ccc(S(=O)(=O)Nc2ccc(C)c(S(=O)(=O)N3CCOCC3)c2)cc1 | inactive |
| COc1ccc(C(CCN(Cc2ccc(OC)c(OC)c2)C(=O)CCl)c2ccccc2)cc1 (stereo unspecified) | 20.6 µM (active) |
| CN1CCC(N(C)S(=O)(=O)c2ccc(NC(=O)c3cccc(C#N)c3)cc2)CC1 | inactive |
| CC1(C)CC(=O)C=C(c2cccc3c2Oc2ccccc2S3)C1 | inactive |
| CN(C)/N=C/c1cc(Cl)cc([N+](=O)[O-])c1O | inactive |
| Cc1ccccc1N1CCN(C2CCCN(C(=O)c3cn4c(C)cccc4n3)C2)CC1 (stereo unspecified) | 16.4 µM (active) |
| COc1cccc(NC(=O)c2cc(S(=O)(=O)N3CCc4ccccc43)cn2C)c1 | inactive |
| CCn1c(SCC(=O)Nc2ccc(C)cc2)nc2nc3c(cc2c1=O)CCCC3 | 18.4 µM (active) |
| CCCCNC(=O)N(O)C1N(/N=C/c2ccccc2O)C(=S)SC1(C)C (stereo unspecified) | inactive |
| O=C(COc1ccc(S(=O)(=O)N2CCCCC2)cc1)NCc1ccccn1 | inactive |
| CCOc1ccccc1NC(=S)NC(=O)CCc1ccccc1 | inactive |
| CC[C@@H]1CCCCc2ccccc2[C@@H](C(=O)C[C@H](O)CC(C)=O)OC1=O | inactive |
| CCOC(CNC(=O)C1CCN(S(=O)(=O)c2ccc3nc4c(c(C(=O)O)c3c2)CC(C)CC4)CC1)OCC (stereo unspecified) | inactive |
| COc1cc(SC)ccc1C(=O)N(Cc1ccccc1)c1ccccc1 | inactive |
| CC(C)n1cnc2c(NCc3ccccc3)cc(N[C@@H](CO)Cc3ccccc3)cc21 | 16.4 µM (active) |
| COc1ccc(C)cc1NC(=O)CSc1cccc[n+]1[O-] | inactive |
| Cc1c(C(=O)N2CCOCC2)[nH]c2ccc(OCc3ccccc3)cc12 | 18.4 µM (active) |
| COc1ccc(CCNc2nc(C)cc(C)n2)cc1OC | inactive |
| O=[N+]([O-])c1ccc(O)c(/C=N/Nc2ccccc2[N+](=O)[O-])c1 | 18.3 µM (active) |
| CCn1cc(C(=O)N/N=C(/C)c2ccc(F)cc2)c(=O)c2cc(F)c(N3CCCC3)cc21 | inactive |
| O=C(Nc1ccc(N2CCN(C(=O)c3ccccc3)CC2)c(Cl)c1)c1cccnc1 | 8.2 µM (active) |

| SMILES | Potency |
| --- | --- |
| CCn1c(Cc2ccc(OC)cc2)nnc1SCC(=O)Nc1ccc(N2CCOCC2)cc1 | inactive |
| COc1ccc(C)cc1Nc1nc(C)nc2c1oc1ccccc12 | 5.17 µM (active) |
| COc1ccc(/C=C(/NC(=O)c2ccccc2)C(=O)Nc2cccc(C(=O)O)c2)cc1 | inactive |
| CC1CC(C)CN(C(=O)COC(=O)c2ccc3ncsc3c2)C1 (stereo unspecified) | inactive |
| Cc1cc(=O)oc2c3c(cc(OCC(=O)N[C@H](C(=O)O)c4ccccc4)c12)OC(C)(C)CC3 | inactive |
| CN(CC(=O)Nc1c(Cl)cccc1Cl)C(=O)CC1OC(=O)c2ccccc21 (stereo unspecified) | inactive |
| CCOc1ccc(S(=O)(=O)Nc2ccc(S(=O)(=O)Nc3cc(OC)ccc3OC)cc2)cc1 | inactive |
| CCn1c2ccc(F)cc2c2nnc(SCCN3CCOCC3)nc21 | inactive |
| CC(=O)Nc1ccc(S(=O)(=O)Nc2nc(-c3ccc(C(C)(C)C)cc3)cs2)cc1 | inactive |
| CC(=O)NC(Cc1c[nH]c2ccccc12)C(=O)O (stereo unspecified) | inactive |
| NC(=O)C1CCN(C(=O)c2cn(-c3ccccc3)nc2-c2cccnc2)CC1 | inactive |
| CC1(C)Cc2cccc(OCC(=O)NCc3ccccc3)c2O1 | inactive |
| CN(C(=O)CSc1nnc(-c2ccc3c(c2)OCO3)o1)C1CCS(=O)(=O)C1 (stereo unspecified) | inactive |
| Cc1cccc(NC(=O)c2sc3nc4c(c(-c5ccco5)c3c2N)CCC4)c1 | inactive |
| COc1ccc(NC(=O)c2sc(N3CCOCC3)nc2-c2ccccc2)c(OC)c1 | 13 µM (active) |
| O=C(CN1C(=O)NC2(CCCCCCC2)C1=O)NCc1ccc(F)cc1 | inactive |
| N#CC(Cc1cc2ccccc2n1S(=O)(=O)c1ccccc1)OCc1ccccc1 (stereo unspecified) | inactive |
| COc1ccc(-c2c(C)cc3oc(=O)cc(-c4ccccc4)c3c2C)cc1C=O | 25.9 µM (active) |
| Nc1cc(N)nc(SCC(=O)Nc2cccc(S(=O)(=O)N3CCCCC3)c2)n1 | inactive |
